# The full list was thinned out, with the strongest signals kept by preference.
# Experiments:
# Assay in all cases: glycan array binding signal (z-score within array); higher = stronger binding
# Conditions in all cases: glycan notation: IUPAC condensed, linker removed
# [1] = target: Fuc(a1-2)Gal(b1-3)GalNAc(b1-3)Gal(a1-4)Gal(b1-4)Glc
# Outline: (§1)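 From the Consortium for Functional Glycomics database, 3228 arrays were curated, keeping only those whose protein sequence was available. Binding is given as a within-array Z-score averaged across arrays sharing a protein sequence and across linkers. Negative Z-scores can be read as non-binding.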
# [2] = target: Fuc(a1-2)Gal(b1-3)[Fuc(a1-4)]GlcNAc(b1-2)Man(a1-3)[Fuc(a1-2)Gal(b1-3)[Fuc(a1-4)]GlcNAc(b1-2)Man(a1-6)]Man(b1-4)GlcNAc(b1-4)[Fuc(a1-6)]GlcNAc(b1-4)[Fuc(a1-6)]GlcNAc
# Outline: as §1
# [3] = target: Fuc(a1-2)[Gal(a1-3)]Gal(b1-3)GlcNAc(b1-3)GalNAc
# Outline: as §1
# [4] = target: Fuc(a1-2)[Gal(a1-3)]Gal(b1-4)GlcNAc(b1-6)GalNAc
# Outline: as §1
# [5] = target: Fuc(a1-2)[GalNAc(a1-3)]Gal(b1-3)GlcNAc
# Outline: as §1
# [6] = target: Fuc(a1-2)[GalNAc(a1-3)]Gal(b1-3)GlcNAc(b1-2)Man(a1-3)[Fuc(a1-2)[GalNAc(a1-3)]Gal(b1-3)GlcNAc(b1-2)Man(a1-6)]Man(b1-4)GlcNAc(b1-4)[Fuc(a1-6)]GlcNAc
# Outline: as §1
# [7] = target: Fuc(a1-3)[Gal(b1-4)]Glc6S
# Outline: as §1
# [8] = target: Fuc(a1-3)[Gal(b1-4)]GlcNAc(b1-2)Man(a1-3)[Fuc(a1-3)[Gal(b1-4)]GlcNAc(b1-2)Man(a1-6)]Man(b1-4)GlcNAc(b1-4)[Fuc(a1-6)]GlcNAc
# Outline: as §1
# [9] = target: Fuc(a1-3)[GalNAc(b1-4)]GlcNAc6S
# Outline: as §1
# [10] = target: Gal(a1-3)Gal(b1-3)GlcNAc(b1-2)Man(a1-3)[Gal(a1-3)Gal(b1-3)GlcNAc(b1-2)Man(a1-6)]Man(b1-4)GlcNAc(b1-4)GlcNAc
# Outline: as §1
# [11] = target: Gal(a1-3)Gal(b1-3)GlcNAc(b1-3)GalNAc
# Outline: as §1
# [12] = target: Gal(a1-3)Gal(b1-4)GlcNAc(b1-6)GalNAc
# Outline: as §1
# [13] = target: Gal(a1-3)Gal(b1-4)[Fuc(a1-3)]GlcNAc(b1-2)Man(a1-3)[Gal(a1-3)Gal(b1-4)[Fuc(a1-3)]GlcNAc(b1-2)Man(a1-6)]Man(b1-4)GlcNAc(b1-4)GlcNAc
# Outline: as §1
# [14] = target: Gal(a1-4)GlcNAc
# Outline: as §1
# [15] = target: Gal(a1-6)Glc
# Outline: as §1
# [16] = target: Gal(b1-3)GalNAc(b1-4)Gal(b1-4)Glc
# Outline: as §1
# [17] = target: Gal(b1-3)GlcNAc(a1-6)Gal(b1-4)GlcNAc
# Outline: as §1
# [18] = target: Gal(b1-3)GlcNAc(b1-3)Gal(b1-3)GlcNAc
# Outline: as §1
# [19] = target: Gal(b1-3)GlcNAc(b1-3)Gal(b1-4)GlcNAc
# Outline: as §1
# [20] = target: Gal(b1-3)GlcNAc(b1-3)Gal(b1-4)[Fuc(a1-3)]GlcNAc(b1-6)[Gal(b1-3)GlcNAc(b1-3)]Gal(b1-4)Glc
# Outline: as §1
# [21] = target: Gal(b1-3)[Fuc(a1-4)]GlcNAc(b1-2)Man
# Outline: as §1
# [22] = target: Gal(b1-3)[Fuc(a1-4)]GlcNAc(b1-3)Gal(b1-4)[Fuc(a1-3)]GlcNAc
# Outline: as §1
# [23] = target: Gal(b1-3)[Neu5Ac(a2-6)]GalNAc
# Outline: as §1
# [24] = target: Gal(b1-4)GlcNAc(b1-2)Man(a1-3)[Gal(b1-4)GlcNAc(b1-2)Man(a1-6)][GlcNAc(b1-4)]Man(b1-4)GlcNAc(b1-4)[Fuc(a1-6)]GlcNAc
# Outline: as §1
# [25] = target: Gal(b1-4)GlcNAc(b1-2)Man(a1-3)[GlcNAc(b1-4)][Gal(b1-4)GlcNAc(b1-2)Man(a1-6)]Man(b1-4)GlcNAc(b1-4)GlcNAc
# Outline: as §1
# [26] = target: Gal(b1-4)GlcNAc(b1-2)Man(a1-3)[Man(a1-6)]Man(b1-4)GlcNAc(b1-4)GlcNAc
# Outline: as §1
# [27] = target: Gal(b1-4)GlcNAc(b1-2)[Gal(b1-4)GlcNAc(b1-4)]Man(a1-3)[GlcNAc(b1-4)][Gal(b1-4)GlcNAc(b1-2)Man(a1-6)]Man(b1-4)GlcNAc(b1-4)GlcNAc
# Outline: as §1
# [28] = target: Gal(b1-4)GlcNAc(b1-2)[Gal(b1-4)GlcNAc(b1-6)]Man(a1-6)[Gal(b1-4)GlcNAc(b1-2)Man(a1-3)]Man(b1-4)GlcNAc(b1-4)[Fuc(a1-6)]GlcNAc
# Outline: as §1
# [29] = target: Gal(b1-4)GlcNAc(b1-3)Gal(b1-4)GlcNAc(b1-2)[Gal(b1-4)GlcNAc(b1-3)Gal(b1-4)GlcNAc(b1-6)]Man(a1-6)[Gal(b1-4)GlcNAc(b1-3)Gal(b1-4)GlcNAc(b1-2)Man(a1-3)]Man(b1-4)GlcNAc(b1-4)GlcNAc
# Outline: as §1
# [30] = target: Gal(b1-4)GlcNAc(b1-3)Gal(b1-4)GlcNAc(b1-3)Gal(b1-4)GlcNAc(b1-3)Gal(b1-4)GlcNAc(b1-2)Man(a1-3)[Gal(b1-4)GlcNAc(b1-3)Gal(b1-4)GlcNAc(b1-3)Gal(b1-4)GlcNAc(b1-3)Gal(b1-4)GlcNAc(b1-2)Man(a1-6)]Man(b1-4)GlcNAc(b1-4)GlcNAc
# Outline: as §1
# [31] = target: Gal(b1-4)GlcNAc(b1-3)[Fuc(a1-3)GlcNAc(b1-6)]Gal(b1-4)Glc
# Outline: as §1
# [32] = target: Gal(b1-4)GlcNAc(b1-6)Gal(b1-4)GlcNAc
# Outline: as §1
# [33] = target: Gal3S6S(b1-4)GlcNAc
# Outline: as §1
# [34] = target: Gal6S(b1-3)GlcNAc6S
# Outline: as §1
# [35] = target: Gal6S(b1-4)Glc6S
# Outline: as §1
# [36] = target: Gal6S(b1-4)GlcNAc6S
# Outline: as §1
# [37] = target: GalNAc(b1-3)Gal
# Outline: as §1
# [38] = target: GlcA(b1-6)Gal
# Outline: as §1
# [39] = target: GlcNAc(a1-4)Gal(b1-3)GlcNAc
# Outline: as §1
# [40] = target: GlcNAc(a1-4)Gal(b1-4)GlcNAc
# Outline: as §1
# [41] = target: GlcNAc(a1-4)Gal(b1-4)GlcNAc(b1-3)Gal(b1-4)[Fuc(a1-3)]GlcNAc(b1-3)Gal(b1-4)[Fuc(a1-3)]GlcNAc
# Outline: as §1
# [42] = target: GlcNAc(b1-2)[GlcNAc(b1-6)]Man(a1-6)[GlcNAc(b1-2)Man(a1-3)]Man(b1-4)GlcNAc(b1-4)GlcNAc
# Outline: as §1
# [43] = target: GlcNAc(b1-3)Fuc
# Outline: as §1
# [44] = target: GlcNAc(b1-3)Gal(b1-4)GlcNAc(b1-3)GalNAc
# Outline: as §1
# [45] = target: GlcNAc(b1-4)GlcNAc(b1-4)GlcNAc(b1-4)GlcNAc(b1-4)GlcNAc
# Outline: as §1
# [46] = target: Neu5Ac(a2-3)Gal(b1-4)GlcNAc(b1-6)[Neu5Ac(a2-3)Gal(b1-3)]GalNAc
# Outline: as §1
# [47] = target: Neu5Ac(a2-3)Gal(b1-4)GlcNAc6S
# Outline: as §1
# [48] = target: Neu5Ac(a2-3)[GalNAc(b1-4)]Gal(b1-4)GlcNAc
# Outline: as §1
# [49] = target: Neu5Ac(a2-6)Gal(b1-4)GlcNAc(b1-2)Man
# Outline: as §1
# [50] = target: Neu5Ac(a2-6)Gal(b1-4)GlcNAc(b1-3)Gal(b1-3)GlcNAc
# Outline: as §1
# [51] = target: Neu5Ac(a2-6)Gal(b1-4)GlcNAc(b1-3)Gal(b1-4)GlcNAc(b1-3)Gal(b1-4)GlcNAc(b1-2)Man(a1-3)[Neu5Ac(a2-6)Gal(b1-4)GlcNAc(b1-3)Gal(b1-4)GlcNAc(b1-3)Gal(b1-4)GlcNAc(b1-2)Man(a1-6)]GalNAc
# Outline: as §1
# [52] = target: Neu5Ac(a2-6)GalNAc(b1-4)GlcNAc6S
# Outline: as §1
# [53] = target: Neu5Ac(a2-8)Neu5Ac(a2-8)Neu5Ac(a2-3)Gal(b1-4)Glc
# Outline: as §1
binder,measurement,setting,value
Epa3to1 (Candida glabrata) (protein) MGSSHHHHHHSSGLVPRGSHMKRELSSQNPFGYPIGCSPQDVAIIPGLTMELYSYPIVSGTPPNCYDASYVDPEYPRTGYLKRKMVGKSTGVTGNLNYKYSVEKACMVKYGNLPAGYNYNEPLTVSNFTMILYGYFKAQTTGLHTFFVNADDLLYINFGAGNAFDCCKREDSKTKLGEYVAYDIWHVDSSKNKVSLFLEKDLYYPIRMFFNNREYDSSLDLSFSVNGATDQISDFSGYLYSVPDQPDTCPAHIGYDTTCR,glycan array binding signal (z-score),[1],-0.161
same,glycan array binding signal (z-score),[2],-0.07
same,glycan array binding signal (z-score),[3],-0.274
same,glycan array binding signal (z-score),[4],-0.462
same,glycan array binding signal (z-score),[5],0.225
same,glycan array binding signal (z-score),[6],-0.204
same,glycan array binding signal (z-score),[7],0.568
same,glycan array binding signal (z-score),[8],0.093
same,glycan array binding signal (z-score),[9],-0.498
same,glycan array binding signal (z-score),[10],0.169
same,glycan array binding signal (z-score),[11],-0.594
same,glycan array binding signal (z-score),[12],0.248
same,glycan array binding signal (z-score),[13],-0.206
same,glycan array binding signal (z-score),[14],3.41
same,glycan array binding signal (z-score),[15],1.7
same,glycan array binding signal (z-score),[16],5.3
same,glycan array binding signal (z-score),[17],0.409
same,glycan array binding signal (z-score),[18],-0.713
same,glycan array binding signal (z-score),[19],-0.502
same,glycan array binding signal (z-score),[20],-0.061
same,glycan array binding signal (z-score),[21],-0.37
same,glycan array binding signal (z-score),[22],-0.87
same,glycan array binding signal (z-score),[23],5.48
same,glycan array binding signal (z-score),[24],-0.745
same,glycan array binding signal (z-score),[25],-0.291
same,glycan array binding signal (z-score),[26],3.23
same,glycan array binding signal (z-score),[27],0.229
same,glycan array binding signal (z-score),[28],0.071
same,glycan array binding signal (z-score),[29],7.55
same,glycan array binding signal (z-score),[30],-0.05
same,glycan array binding signal (z-score),[31],2.39
same,glycan array binding signal (z-score),[32],0.054
same,glycan array binding signal (z-score),[33],0.487
same,glycan array binding signal (z-score),[34],4.12
same,glycan array binding signal (z-score),[35],6.81
same,glycan array binding signal (z-score),[36],9.56
same,glycan array binding signal (z-score),[37],0.105
same,glycan array binding signal (z-score),[38],0.35
same,glycan array binding signal (z-score),[39],-0.807
same,glycan array binding signal (z-score),[40],-0.345
same,glycan array binding signal (z-score),[41],-0.037
same,glycan array binding signal (z-score),[42],-0.435
same,glycan array binding signal (z-score),[43],-0.291
same,glycan array binding signal (z-score),[44],0.229
same,glycan array binding signal (z-score),[45],4.95
same,glycan array binding signal (z-score),[46],-0.382
same,glycan array binding signal (z-score),[47],-0.83
same,glycan array binding signal (z-score),[48],-0.706
same,glycan array binding signal (z-score),[49],-0.272
same,glycan array binding signal (z-score),[50],4.57
same,glycan array binding signal (z-score),[51],0.07
same,glycan array binding signal (z-score),[52],-0.365
same,glycan array binding signal (z-score),[53],0.154

# Reference: the supplement of paper PMC8728848
